Results filed as inconclusive are left out. Where a call stands in place of a potency, no number is given. Values without a mark were called inactive. The source made the active and inactive calls. Unless noted, calls come from the whole dose curve; as a rule, active = well fitted curve in the direction sought with a large enough effect in the repeat runs; inconclusive = weak or mixed curves; inactive = no such curve, though single readings can be large; an effect the other way counts as inactive or inconclusive.
Biological target: Aryl hydrocarbon receptor (Homo sapiens) (UniProt P35869)
Sequence (P35869 whole entry, looked up): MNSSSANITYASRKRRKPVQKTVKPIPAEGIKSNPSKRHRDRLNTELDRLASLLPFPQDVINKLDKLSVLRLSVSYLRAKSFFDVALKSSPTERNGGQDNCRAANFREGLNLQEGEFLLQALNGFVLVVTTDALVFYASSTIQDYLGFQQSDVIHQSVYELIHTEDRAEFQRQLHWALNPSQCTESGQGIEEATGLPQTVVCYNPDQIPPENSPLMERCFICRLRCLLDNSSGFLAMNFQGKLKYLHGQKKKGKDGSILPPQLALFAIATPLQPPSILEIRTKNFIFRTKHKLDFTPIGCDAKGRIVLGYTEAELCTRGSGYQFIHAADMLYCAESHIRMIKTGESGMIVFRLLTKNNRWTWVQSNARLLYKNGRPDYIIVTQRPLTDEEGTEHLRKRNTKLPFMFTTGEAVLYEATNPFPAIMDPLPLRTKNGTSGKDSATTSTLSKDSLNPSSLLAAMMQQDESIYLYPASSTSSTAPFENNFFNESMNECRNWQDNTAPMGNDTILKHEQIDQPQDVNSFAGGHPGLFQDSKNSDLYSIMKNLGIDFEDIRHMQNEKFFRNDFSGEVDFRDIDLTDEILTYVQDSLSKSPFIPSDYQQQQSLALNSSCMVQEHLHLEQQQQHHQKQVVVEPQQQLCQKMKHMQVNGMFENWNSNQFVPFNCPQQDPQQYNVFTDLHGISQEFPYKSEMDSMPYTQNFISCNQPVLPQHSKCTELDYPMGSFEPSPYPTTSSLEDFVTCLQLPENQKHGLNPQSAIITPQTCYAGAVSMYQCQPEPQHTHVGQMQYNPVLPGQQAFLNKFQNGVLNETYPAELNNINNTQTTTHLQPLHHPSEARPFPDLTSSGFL
Assay: qHTS assay to identify small molecule that activate the aryl hydrocarbon receptor (AhR) signaling pathway (AID 743085); note: nearly all actives have a fitted effect of over 15% in size; note: potency is the fitted concentration of half-maximal effect;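 for activation: HG2L7.5c1 human HepG2 liver cells with stably integrated DRE-driven firefly reporter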
Settings: HepG2 AhR-luc (HG2L7.5c1), luciferase, 24 h; series mostly up to 70.3 µM
Outline: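 Luminescence (ONE-Glo) from a dioxin-responsive-element luciferase reporter in HG2L7.5c1 HepG2 cells after 24 hr compound exposure at 37C; viability measured by CellTiter-Fluor fluorescence beforehand.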
For `CN=C(NC#N)Nc1ccc(C2=NNC(=O)CC2C)cc1` (centres undefined), the Potency was “inactive”.
With `O=C(OCC1(COC(=O)c2cccnc2)CCCC(COC(=O)c2cccnc2)(COC(=O)c2cccnc2)C1O)c1cccnc1` the Potency was “inactive”.
With `OCCN(CCO)c1cccc(Cl)c1` the Potency was “inactive”.
For `CCCC/C=C\CCCCCCCCCC=O`, the Potency was “inactive”.
With `CC/C=C\CC1=C(C)CCC1=O` the Potency was “inactive”.
With `CCC(C=O)CC` the Potency was “inactive”.
In the case of `BrCc1cccc(Oc2ccccc2)c1`, the Potency is reported as “inactive”.
In the case of `C[Si](C)(C)C`, the Potency is reported as “inactive”.
In the case of `N#Cc1ccc(C(=O)O)cc1`, the Potency is reported as “inactive”.
With `CC(C)CC(C)CC(C)CC(C)COC(=O)c1ccccc1C(=O)OCC(C)CC(C)CC(C)CC(C)C` (centres undefined) the Potency was “inactive”.
For `CCCOC(OCCC)OCCC`, the Potency was “inactive”.
With `CNC(=O)[C@H]1O[C@@H](n2cnc3c(NCc4cc(Cl)ccc4OCc4cc(C)no4)ncnc32)[C@H](O)[C@@H]1N` the Potency was “inactive”.
With `FC(F)(F)c1ccccc1-n1ccnc1` the Potency was “inactive”.
With `CC1COc2ccccc2N1` (centres undefined) the Potency was 0.969 µM (active).
With `C=CC(OCC)OCC` the Potency was 60.4 µM (active).
With `CCOCCOCCOCC` the Potency was “inactive”.
In the case of `CCO[Si](CCCS)(OCC)OCC`, the Potency is reported as “inactive”.
In the case of `N[C@@H](COP(=O)(O)O)C(=O)O`, the Potency is reported as “inactive”.
Compound `COC(=O)C1CC(=O)C(C(=O)OC)CC1=O` (centres undefined) has an activation of 0.473% [at 8.47 µM].
For `CC(=O)c1sc(C)nc1C`, the Potency was “inactive”.
For `CC(C)(C)c1cc(CCC(=O)NN)cc(C(C)(C)C)c1O`, the Potency was “inactive”.
For `O=S(=O)(O)CCN1CCN(CCO)CC1`, the Potency was “inactive”.
For `CC(=O)N[C@@H](CCC(=O)O)C(=O)O`, the Potency was “inactive”.
For `COc1ccc(OC)c(Cl)c1`, the Potency was “inactive”.
In the case of `CC(CN)CC(C)(C)CCN` (centres undefined), the Potency is reported as “inactive”.
In the case of `NCCS`, the Potency is reported as “inactive”.

Test system: not listed separately
Assay: qHTS assay to identify small molecule that activate the aryl hydrocarbon receptor (AhR) signaling pathway - cell viability counter screen (AID 743086);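 note: HepG2 liver cells carrying the AhR DRE luciferase reporter; nearly all actives have a fitted effect of over 45% in size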
Settings: HepG2-AhR-luc viability, CellTiter-Fluor, 24 h; series mostly up to 70.3 µM
Outline: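 HepG2-AhR-luc (HG2L7.5c1) cells, 4000/well, were preincubated 5 h at 37C, exposed to compound in qHTS format for 24 hr at 37C, then given CellTiter-Fluor for 30 min; viability was read as fluorescence in the reporter wells.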
With `CN=C(NC#N)Nc1ccc(C2=NNC(=O)CC2C)cc1` (centres undefined) the Potency was “inactive”.
For `OCCN(CCO)c1cccc(Cl)c1`, the Potency was “inactive”.
With `CCCC/C=C\CCCCCCCCCC=O` the Potency was “inactive”.
For `CC(C)(C)OC(=O)c1ccc(O)cc1`, the Potency was “inactive”.
For `CC/C=C\CC1=C(C)CCC1=O`, the Potency was “inactive”.
For `BrCc1cccc(Oc2ccccc2)c1`, the Potency was “inactive”.
With `C[Si](C)(C)C` the Potency was “inactive”.
With `O=C(NCCN1CCOCC1)c1ccc(Cl)cc1` the Potency was “inactive”.
For `CCCOC(OCCC)OCCC`, the Potency was “inactive”.
For `CNC(=O)[C@H]1O[C@@H](n2cnc3c(NCc4cc(Cl)ccc4OCc4cc(C)no4)ncnc32)[C@H](O)[C@@H]1N`, the Potency was “inactive”.
In the case of `FC(F)(F)c1ccccc1-n1ccnc1`, the Potency is reported as “inactive”.
With `O=C(O)c1cc(Br)c(O)c(Br)c1` the Potency was “inactive”.
With `CCO[Si](CCCS)(OCC)OCC` the Potency was “inactive”.
For `N[C@@H](COP(=O)(O)O)C(=O)O`, the Potency was “inactive”.
With `Cc1ccccc1N=O` the Potency was “inactive”.
Compound `COC(=O)C1CC(=O)C(C(=O)OC)CC1=O` (centres undefined) has a viability change, negative = cytotoxic of 14.4% [at 8.47 µM].
For `CC(=O)c1sc(C)nc1C`, the Potency was “inactive”.
For `CCC(C)(CCC(C)C)C(=O)O` (centres undefined), the Potency was “inactive”.
With `CC(C)(C)c1cc(CCC(=O)NN)cc(C(C)(C)C)c1O` the Potency was “inactive”.
In the case of `CC(C)NCC(O)COc1cccc2[nH]ccc12` (centres undefined), the Potency is reported as “inactive”.
With `CC(=O)N[C@@H](CCC(=O)O)C(=O)O` the Potency was “inactive”.
For `c1ccc2c(c1)ccc1c3ccccc3ccc21`, the Potency was “inactive”.
In the case of `COc1ccc(OC)c(Cl)c1`, the Potency is reported as “inactive”.
With `CC(CN)CC(C)(C)CCN` (centres undefined) the Potency was “inactive”.
For `O=C(NCC(O)CO)c1c(I)c(C(=O)NCC(O)CO)c(I)c(N(CCO)C(=O)CO)c1I` (centres undefined), the Potency was “inactive”.
For `NCCS`, the Potency was “inactive”.

Biological target: Peroxisome proliferator-activated receptor gamma (Homo sapiens) (UniProt P37231)
Sequence (P37231 whole entry, looked up): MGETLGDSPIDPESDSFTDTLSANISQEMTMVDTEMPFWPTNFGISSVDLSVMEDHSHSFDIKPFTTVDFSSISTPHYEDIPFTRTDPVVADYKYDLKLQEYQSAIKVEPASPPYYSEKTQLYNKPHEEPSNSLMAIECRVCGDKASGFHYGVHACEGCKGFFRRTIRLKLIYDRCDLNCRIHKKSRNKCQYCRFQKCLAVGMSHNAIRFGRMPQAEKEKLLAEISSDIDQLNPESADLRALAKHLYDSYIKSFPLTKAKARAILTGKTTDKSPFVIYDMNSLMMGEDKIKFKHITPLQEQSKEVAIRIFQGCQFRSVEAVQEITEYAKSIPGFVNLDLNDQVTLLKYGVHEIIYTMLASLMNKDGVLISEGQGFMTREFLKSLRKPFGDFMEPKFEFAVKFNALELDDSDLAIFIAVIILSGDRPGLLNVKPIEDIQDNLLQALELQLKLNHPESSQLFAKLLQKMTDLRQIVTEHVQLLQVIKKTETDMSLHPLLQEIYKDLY
Assay: qHTS assay to identify small molecule agonists of the peroxisome proliferator-activated receptor gamma (PPARg) signaling pathway (AID 743094; active = well fitted activation curve with a large enough effect in the signal ratio in the repeat runs, not every such curve was filed as active; the % refers to the signal ratio)
Settings: HEK293H PPARg-UAS-bla, beta-lactamase FRET ratio, 17 h; series mostly up to 57 µM
Outline: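 HEK293H PPARg-bla cells, 5 h settle at 37C/5% CO2; compound (DMSO) 17 h, 37C; B/G FRET substrate 1 h RT; fluorescence intensity read-out. qHTS format.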
With `CN=C(NC#N)Nc1ccc(C2=NNC(=O)CC2C)cc1` (centres undefined) the outcome was “inactive”.
In the case of `O=C(OCC1(COC(=O)c2cccnc2)CCCC(COC(=O)c2cccnc2)(COC(=O)c2cccnc2)C1O)c1cccnc1`, the outcome is reported as “inactive”.
With `OCCN(CCO)c1cccc(Cl)c1` the outcome was “inactive”.
With `CCCC/C=C\CCCCCCCCCC=O` the outcome was “inactive”.
With `CC/C=C\CC1=C(C)CCC1=O` the outcome was “inactive”.
In the case of `BrCc1cccc(Oc2ccccc2)c1`, the outcome is reported as “inactive”.
With `C[Si](C)(C)C` the outcome was “inactive”.
With `N#Cc1ccc(C(=O)O)cc1` the outcome was “inactive”.
With `O=C(NCCN1CCOCC1)c1ccc(Cl)cc1` the outcome was “inactive”.
For `CC(C)CC(C)CC(C)CC(C)COC(=O)c1ccccc1C(=O)OCC(C)CC(C)CC(C)CC(C)C` (centres undefined), the outcome was “inactive”.
For `CNC(=O)[C@H]1O[C@@H](n2cnc3c(NCc4cc(Cl)ccc4OCc4cc(C)no4)ncnc32)[C@H](O)[C@@H]1N`, the outcome was “inactive”.
With `FC(F)(F)c1ccccc1-n1ccnc1` the outcome was “inactive”.
In the case of `CC1COc2ccccc2N1` (centres undefined), the outcome is reported as “inactive”.
In the case of `O=C(O)c1cc(Br)c(O)c(Br)c1`, the outcome is reported as “inactive”.
In the case of `C=CC(OCC)OCC`, the outcome is reported as “inactive”.
In the case of `CCOCCOCCOCC`, the outcome is reported as “inactive”.
In the case of `C#CC(C)N(C)C(=O)Nc1ccc(Cl)cc1` (centres undefined), the outcome is reported as “inactive”.
For `N[C@@H](COP(=O)(O)O)C(=O)O`, the outcome was “inactive”.
For `COC(=O)C1CC(=O)C(C(=O)OC)CC1=O` (centres undefined), the activation was -2.09% [at 7.08 µM].
In the case of `CC(=O)c1sc(C)nc1C`, the outcome is reported as “inactive”.
In the case of `CC(C)(C)c1cc(CCC(=O)NN)cc(C(C)(C)C)c1O`, the outcome is reported as “inactive”.
For `O=S(=O)(O)CCN1CCN(CCO)CC1`, the outcome was “inactive”.
For `CC(C)NCC(O)COc1cccc2[nH]ccc12` (centres undefined), the outcome was “inactive”.
For `COc1ccc(OC)c(Cl)c1`, the outcome was “inactive”.

Biological target: Peroxisome proliferator-activated receptor gamma (Homo sapiens) (UniProt P37231)
Assay: qHTS assay to identify small molecule antagonists of the peroxisome proliferator-activated receptor gamma (PPARg) signaling pathway (AID 743191; calls by dose curve; note: nearly all actives have a fitted effect of over 30% in size)
Settings: HEK293H PPARg-UAS-bla, beta-lactamase ratio, antagonist, 17 h; series mostly up to 62.6 µM
Outline: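 GeneBLAzer PPARg UAS-bla HEK293H cells carrying a UAS-driven beta-lactamase reporter were plated at 3000 cells/well, preincubated 5 h at 37C, then given compound for 17 h at 37C; LiveBLAzer B/G FRET substrate was read after 1 h at room temperature.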
For `CN=C(NC#N)Nc1ccc(C2=NNC(=O)CC2C)cc1` (centres undefined), the Potency was “inactive”.
For `OCCN(CCO)c1cccc(Cl)c1`, the Potency was “inactive”.
With `CC(C)(C)OC(=O)c1ccc(O)cc1` the Potency was “inactive”.
With `CC/C=C\CC1=C(C)CCC1=O` the Potency was “inactive”.
For `CCC(C=O)CC`, the Potency was “inactive”.
With `BrCc1cccc(Oc2ccccc2)c1` the Potency was “inactive”.
In the case of `O=C(NCCN1CCOCC1)c1ccc(Cl)cc1`, the Potency is reported as “inactive”.
For `CCCOC(OCCC)OCCC`, the Potency was “inactive”.
With `CNC(=O)[C@H]1O[C@@H](n2cnc3c(NCc4cc(Cl)ccc4OCc4cc(C)no4)ncnc32)[C@H](O)[C@@H]1N` the Potency was “inactive”.
For `FC(F)(F)c1ccccc1-n1ccnc1`, the Potency was “inactive”.
In the case of `CC1COc2ccccc2N1` (centres undefined), the Potency is reported as “inactive”.
In the case of `O=C(O)c1cc(Br)c(O)c(Br)c1`, the Potency is reported as “inactive”.
With `CCOCCOCCOCC` the Potency was “inactive”.
With `C#CC(C)N(C)C(=O)Nc1ccc(Cl)cc1` (centres undefined) the Potency was “inactive”.
With `N[C@@H](COP(=O)(O)O)C(=O)O` the Potency was “inactive”.
`COC(=O)C1CC(=O)C(C(=O)OC)CC1=O` (centres undefined) gave a ratio activity, negative = inhibition of 0.96% [at 5.95 µM].
In the case of `CC(=O)c1sc(C)nc1C`, the Potency is reported as “inactive”.
In the case of `O=S(=O)(O)CCN1CCN(CCO)CC1`, the Potency is reported as “inactive”.
With `CC(=O)N[C@@H](CCC(=O)O)C(=O)O` the Potency was “inactive”.
For `c1ccc2c(c1)ccc1c3ccccc3ccc21`, the Potency was “inactive”.
With `COc1ccc(OC)c(Cl)c1` the Potency was “inactive”.
With `CC(CN)CC(C)(C)CCN` (centres undefined) the Potency was “inactive”.
In the case of `NCCS`, the Potency is reported as “inactive”.

Reference: PubChem BioAssay (Tox21)
